Results taken from PubChem BioAssay (NCATS).
Unmarked numbers belong to inactive results. Records with an inconclusive call do not appear. A call without a number means that no potency is given here. Calls of active or inactive are those of the source. Calls come from the whole dose curve; as a rule, active = well fitted curve in the direction sought with a large enough effect; inconclusive = small, poorly fitted or top-dose-only effect, or another doubt; inactive = no such curve, though single readings can be large; an effect the other way counts as inactive or inconclusive.

What was measured:
[1] = target: Glutathione peroxidase 1 (Homo sapiens) (UniProt P07203); assay: Primary qHTS Assay for Inhibitors of Recombinant Selenoprotein Glutathione Peroxidase 1 (GPX1) (AID 1845191); note: nearly all actives have a fitted effect of over 65% in size
Procedure, shortened: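 GPX1 10 nM, GR 100 nM, GSH 1 mM, NADPH 0.5 mM, CHP 0.5 mM (final). 30-min cpd preincubation, RT. Ex340/Em450 read t=0, t=15 min.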

[2] = target: Phospholipid hydroperoxide glutathione peroxidase GPX4 (Homo sapiens) (UniProt P36969); assay: Primary qHTS Assay for Inhibitors of Recombinant Selenoprotein Glutathione Peroxidase 4 (GPX4) (AID 1845192); note: nearly all actives have a fitted effect of over 65% in size; for activity change, negative = inhibition: series mostly up to about 50 µM
Procedure, shortened: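 qHTS, GR-coupled: GPX4 200 nM + cpd 30 min RT → GSH 1 mM, NADPH 0.5 mM, GR 100 nM → CHP 0.5 mM start; fluor 340/450 at t0 and t15 min; no-enzyme wells as control.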

[3] = target: Luciferin 4-monooxygenase (Photinus pyralis) (UniProt P08659); assay: Primary firefly luciferase (FLuc) qHTS assay for identification of artifact compounds. (AID 1845220); note: nearly all actives have a fitted effect of over 60% in size; for activity change, negative = inhibition: series mostly up to about 54 µM
Procedure, shortened: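 qHTS, 15 min compound preincubation with substrate (10 uM luciferin, 10 uM ATP) at RT, then 10 nM FLuc; 5 min; luminescence; % inhibition vs no-enzyme/DMSO controls, 4-parameter Hill fit.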

[4] = Primary fluorescence-based thiol-reactive (MSTI) qHTS assay for identification of artifact compounds. (AID 1845221); note: nearly all actives have a fitted effect of over 65% in size; note: potency is the fitted concentration of half-maximal effect;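 for activity change, negative = thiol reactive: series mostly up to about 54 µM; thiol-reactive compounds lower the probe fluorescence signal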
Procedure, shortened: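 One-hour, room-temperature, dark incubation of compound with 4 uM MSTI in PBS (pH 7.4, 2% DMSO) precedes a fluorescence read at 525 nm excitation, 598 nm emission; Hill-equation fitting yields concentration-response values.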

[5] = system: Nanoluciferase (engineered Oplophorus gracilirostris luciferase); assay: Primary Nanoluciferase (NLuc) qHTS assay for identification of artifact compounds. (AID 1845222); note: series mostly up to about 54 µM
Procedure, shortened: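 Luminescence read-out of secreted NLuc in S16 cell conditioned medium (1:55); compounds tested with 15 min RT preincubation, then Nano-Glo substrate 1:100, 5 min. % inhibition vs no-enzyme and DMSO controls, 4-parameter Hill fit.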

[6] = Primary redox qHTS assay for identification of artifact compounds. (AID 1845223)
Procedure, shortened: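 Redox-cycling detection via DTT (250 uM final) oxidation coupled to Amplex Red (25 uM)/HRP (250 mU/mL) in HBSS. 15 min preincubation plus 30 min after DTT, room temperature. Ex/Em 525/598 nm; 4-parameter Hill fit against DMSO and 10 uM DA3003.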

Sequence of Glutathione peroxidase 1 (Homo sapiens) (P07203 whole entry, looked up): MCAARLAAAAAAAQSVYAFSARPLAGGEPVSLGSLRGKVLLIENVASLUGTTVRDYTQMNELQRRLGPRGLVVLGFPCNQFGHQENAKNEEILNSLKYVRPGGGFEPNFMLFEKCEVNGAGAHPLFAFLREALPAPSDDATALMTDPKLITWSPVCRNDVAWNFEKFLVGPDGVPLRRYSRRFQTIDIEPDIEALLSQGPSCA
Sequence of Phospholipid hydroperoxide glutathione peroxidase GPX4 (Homo sapiens) (P36969 whole entry, looked up): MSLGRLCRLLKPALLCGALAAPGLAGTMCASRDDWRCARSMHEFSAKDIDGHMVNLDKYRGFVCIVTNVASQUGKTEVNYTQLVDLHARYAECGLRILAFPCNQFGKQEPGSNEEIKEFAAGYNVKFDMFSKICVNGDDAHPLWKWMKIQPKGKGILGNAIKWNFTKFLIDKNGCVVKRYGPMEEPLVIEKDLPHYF

Row | Structure (SMILES) | Potency [1] | Potency [2] | Potency [3] | Potency [4] | Potency [5] | Potency [6] | activity change, negative = inhibition [3] | activity change, negative = thiol reactive [4] | activity, negative = inhibition [5] | redox activity (% of DA3003) [6]
1 | CC1=C(CC(=O)O)c2cc(F)ccc2C1=Cc1ccc(S(C)(=O)=O)cc1 | inactive | inactive | inactive | inactive | inactive | inactive |  |  |  | 
2 | CC1CCC2(NC1)OC1C(=O)C3C4CCC5CC(O[C@@H]6O[C@H](CO)[C@@H](O)[C@H](O)[C@H]6O[C@@H]6O[C@@H](C)[C@H](O)[C@@H](O)[C@H]6O)CCC5(C)C4CCC3(C)C1C2C (some centres undefined) | inactive | inactive | inactive | inactive | inactive | inactive |  |  |  | 
3 | Cc1[nH]cnc1C1CCN(c2nc3cccc4c3n2CCC4=O)CC1 | inactive | inactive | inactive | inactive | inactive | inactive |  |  |  | 
4 | O=C(COc1ccc(Cl)cc1)NC1CCC(NC(=O)COc2ccc(Cl)cc2)CC1 (centres undefined) | inactive | inactive | inactive | inactive | inactive | inactive |  |  |  | 
5 | C=CC(C)(C)C12CC3C(=O)NC(Cc4cnc[nH]4)C(=O)N3C1Nc1ccccc12 (centres undefined) | inactive | inactive | inactive | inactive | inactive | inactive |  |  |  | 
6 | Cc1c(CN(C)C(=O)/C=C/c2cnc3c(c2)CCC(=O)N3)oc2ccccc12 | inactive | inactive | inactive | inactive | inactive | inactive |  |  |  | 
7 | CC12CCC3c4ccc(O)cc4CCC3C1CCC2OC1OC(C(=O)O)C(O)C(O)C1O (centres undefined) | inactive | inactive | inactive | inactive | inactive | inactive |  |  |  | 
8 | CCC[C@@H]1C[C@@H](C(=O)N[C@@H]([C@H]2O[C@H](SC)[C@H](OP(=O)(O)O)[C@@H](O)[C@H]2O)[C@H](C)Cl)N(C)C1 | inactive | inactive | inactive | inactive | inactive | inactive |  |  |  | 
9 | CC(=O)OCC1=C[C@H](O)[C@@H]2C(C(=O)O)=CO[C@@H](O[C@@H]3O[C@H](CO)[C@@H](O)[C@H](O)[C@H]3O)[C@H]12 | inactive | inactive | inactive | inactive | inactive | inactive |  |  |  | 
10 | CC(=O)OCCC(C)CCC1C(C)(O)CCC2C(C)(C)CCCC21C (centres undefined) | inactive | inactive | inactive | inactive | inactive | inactive |  |  |  | 
11 | C=C1CC2[C@]3(C)C(=C(O)C(=O)[C@@]2(C)[C@]2(C(=O)OC)C(=O)C(C)OC(=O)[C@@]12C)C(C)(C)C(=O)CC3O (some centres undefined) | inactive | inactive | inactive | inactive | inactive | inactive |  |  |  | 
12 | CC1CC(O)CC(C)(C)C1(O)CCO (centres undefined) | inactive | inactive | inactive | inactive | inactive | inactive |  |  |  | 
13 | C[C@@H]1O[C@@H](O[C@H]2[C@H](O[C@H]3[C@H](O[C@H]4CC[C@@]5(C=O)C(CC[C@]6(C)C5CC=C5C7CC(C)(C)C[C@@H](O)[C@]7(C)CC[C@]56C)C4(C)C)O[C@H](C(=O)O)[C@@H](O)[C@@H]3O)OC[C@@H](O)[C@@H]2O)[C@H](O)[C@H](O)[C@H]1O (some centres undefined) | inactive | inactive |  |  |  |  | 0.64% [at 11.6 µM] | 114% [at 11.5 µM] | 3.37% [at 11.6 µM] | 8.98% [at 11.5 µM]
14 | C[C@]1(OC(=O)/C=C/c2ccccc2)C[C@H](O)[C@]2(O)C=CO[C@@H](O[C@@H]3O[C@H](CO)[C@@H](O)[C@H](O)[C@H]3O)C12 (some centres undefined) | inactive | inactive | inactive | inactive | inactive | inactive |  |  |  | 
15 | CC1(C)CCCC2(C)C(CO)C3CCC2C31 (centres undefined) | inactive | inactive | inactive | inactive | inactive | inactive |  |  |  | 
16 | C/C1=C\C[C@H](O[C@@H]2O[C@H](CO)[C@@H](O)[C@H](O)[C@H]2O)/C(C)=C/[C@H]2OC(=O)[C@H](C)[C@@H]2CC1 | inactive | inactive | inactive | 7.33 µM (active) | inactive | inactive |  |  |  | 
17 | CC(=O)N1c2ccccc2C2(O)CC3C(=O)NC(CC(C)C)C(=O)N3C12 (centres undefined) | inactive | inactive | inactive | inactive | inactive | inactive |  |  |  | 
18 | CC(C)(O)C1CC=C(C(=O)OCC2OC(Oc3c(O)cc(C(=O)O)cc3O)C(O)C(O)C2O)CC1 (centres undefined) | inactive | inactive | inactive | 0.822 µM (active) | inactive | inactive |  |  |  | 
19 | O=C1NC(Cc2ccc(O)cc2)C(=O)N2CCCC12 (centres undefined) | inactive | inactive | inactive | inactive | inactive | inactive |  |  |  | 
